assay: PSAC antagonists in infected red cells, primary screen, cell-based, P. falciparum Indochina, OD700, 2 h (AID 1155);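 also: lysis reports solute entry through the parasite surface anion channel PSAC; channel blockers reduce lysis of infected cells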; conditions: P. falciparum Indochina infected erythrocytes, osmotic lysis OD700; higher = more signal, called active from +8 up or from −8 down

z-score, inactive:
COc1cc(Cc2cc3c(c(-c4ccccc4)n2)[Si](C(C)C)(C(C)C)OC3)cc(OC)c1OC 0.702
COCCOC(=O)N1C(=O)[C@@]2(c3cc(C#CCC(C(=O)OC)C(=O)OC)ccc31)[C@H](C(N)=O)[C@H]1C(=O)O[C@H](c3ccccc3)[C@H](c3ccccc3)N1[C@@H]2c1ccccc1OCCO 2.37
C[C@@]1([C@@H](NS(=O)(=O)c2cccc3cccnc23)c2ccc(-c3ccccc3)cc2)C[C@H]1C1CCCCC1 0.367
C=C(C(=O)CC[C@@H](OC(=O)c1ccccc1-c1ccccc1C(=O)O)c1ccc(CO)o1)C(C)C 0.192
CCOC(=O)C1=CCC(c2cccn2C(=O)OC(C)(C)C)N(S(=O)(=O)c2ccc(C)cc2)C1 (stereo unspecified) 1.26
O=C1N(Cc2ccccc2)c2ccccc2C[C@@]12N=C(c1ccc(OCCCO)cc1)O[C@H]2c1ccccc1 2.67
Cc1ccc(S[C@]2(C(=O)NC3CC3)CC(=O)N(C3Cc4ccccc4C3)[C@@H]2c2ccc(CO)cc2I)cc1 0.943
CCc1cccc(NC(=O)O[C@H]2[C@H](OC(=O)Nc3ccccc3-c3ccccc3)[C@H](OC(=O)Nc3ccccc3-c3ccccc3)[C@@H](OC)O[C@@H]2CO)c1 1.84
CC(C)C[C@H]1NC(=O)CNC(=O)[C@@]23C(=O)N[C@@H](Cc4ccccc4)C2[C@H](C)[C@@]2(C)O[C@H]2C3/C=C/C/C=C\CNC1=O (stereo partly specified) 0.41
C=C(/C=C\CNS(=O)(=O)c1ccc(C)cc1)[C@H](O)[C@H]1CCCN1S(=O)(=O)c1ccccc1[N+](=O)[O-] 2.16
C[C@]1(C(=O)O)c2ccccc2C(=O)N(Cc2cc(C(F)(F)F)cc(C(F)(F)F)c2)[C@H]1c1ccc(CO)cc1 0.168
COC(=O)C(CC#Cc1ccc2c(c1)[C@]1(C(=O)N2)[C@H](c2ccc(OCCO)cc2)N2[C@H](c3ccccc3)[C@H](c3ccccc3)OC(=O)[C@H]2[C@@H]1C(N)=O)C(=O)OC 1.36
CN1C(=O)C2C=CC(C(O)c3ccc(I)cc3)N(N(c3ccccc3)c3ccccc3)C2C1=O (stereo unspecified) 1.62
COc1ccc([Si](C)(C)[C@@H]2[C@@H](CC(=O)N(CCO)Cc3ccccc3)O[C@]3(C(=O)N(Cc4cccc(I)c4)c4ccccc43)[C@H]2C)cc1 1.5
COc1ccc([Si](C)(C)[C@H]2[C@H](CC(=O)N3CCC[C@H]3CO)O[C@@]3(C(=O)N(Cc4cccc(N5CCCCC5=O)c4)c4ccccc43)[C@@H]2C)cc1 0.57
O=C1C2C=CC(C(O)C3CCCCC3)N(Nc3ccccc3F)C2C(=O)N1c1ccccc1 (stereo unspecified) 0.304
C=C(COC)/C(=C/C[C@@H](OC(C)=O)c1cccc(OCCO)c1)c1cnc2ccccc2c1 4.9
COC(=O)C1=CC(c2ccc(CO)cc2)=CC(C2CC2)N(Cc2cc3c(cc2Br)OCO3)C=C1C(=O)OC (stereo unspecified) 0.856
O=C/C=C/c1ccc(-c2ccccc2)cc1 -0.681
COc1ccc(C(O)C2C=CC3C(=O)N(C)C(=O)C3N2Nc2ccccc2)cc1 (stereo unspecified) 0.865
COCCOC(=O)N1C(=O)[C@@]2(c3cc(C#CCNC(N)=O)ccc31)[C@H](c1ccccc1OCCO)N1[C@H](c3ccccc3)[C@H](c3ccccc3)OC(=O)[C@H]1[C@@H]2C(=O)N1CCCCCCC1 0.696
CC1C2C(CCCO)=CC(C3C(=O)N(C(N)=O)C(=O)C23)N1Cc1cccc(OC(F)(F)F)c1 (stereo unspecified) 0.0112
CCCC=C(CCC)[C@@H](NC(=O)c1ccc(C(=O)OC)cc1)c1ccc(C(=O)OC)cc1 0.409
COc1ccc(C#Cc2ccc3c(c2)[C@]2(C(=O)N3)[C@H](c3ccccc3OCCO)N3[C@H](c4ccccc4)[C@H](c4ccccc4)OC(=O)[C@H]3[C@@H]2C(=O)NC[C@H](O)c2ccccc2)cc1 1.71
C=C(C(=O)CC[C@@H](OC(=O)c1ccccc1-c1ccccc1C(=O)O)c1cccc(OCCO)c1)C(C)C 0.407
C[C@]1(C(=O)NC2CC2)c2ccccc2C(=O)N(Cc2cc(F)cc(C(F)(F)F)c2)[C@H]1c1ccc(CO)cc1 0.334
C=C(COC)C(=O)CC[C@H](OC(C)=O)c1ccccc1OCCO -0.291
CCOC(=O)C[C@H]1[C@H](OC(=O)Cc2ccc3c(c2)OCO3)[C@@H](NC(=O)CC(C)C)c2cc(OCCCO)ccc2N1C(=O)c1ccc2ccccc2n1 -1.19
O=C1C[C@@](C(=O)NCC(F)(F)F)(c2ccc([N+](=O)[O-])cc2)[C@@H](c2ccc(CO)cc2I)N1CC12CC3CC(CC(C3)C1)C2 5.06
COc1cc(CO)cc(I)c1O[C@H]1C=C(C(=O)NCCO)C[C@@H](N(CCN2CCOCC2)C(=O)C2CCCO2)[C@@H]1O (stereo partly specified) -0.339
O=C1C2C=CC(C(O)C(c3ccccc3)c3ccccc3)N(Nc3ccccc3F)C2C(=O)N1c1ccccc1 (stereo unspecified) 1.25
COC(=O)C[C@H]1O[C@]2(C(=O)N(C)c3ccccc32)[C@@H](C)[C@@H]1[Si](C)(C)c1ccccc1 0.405
CC(C)(C)OC(=O)CC[C@]1(C(=O)N2CCOCC2)COC(c2ccc(OCCCO)cc2)=N1 4.54
C=C(CC1([C@@H](NP(=O)(c2ccccc2)c2ccccc2)[C@H]2C[C@@H]2CCCC)CC1)c1cccc(OC)c1 0.451
COc1ccc(C(=O)Nc2cccc(CN3C(=O)[C@]4(O[C@H](CC(=O)N(CCO)Cc5ccccc5)[C@@H]([Si](C)(C)c5ccc(OC)cc5)[C@@H]4C)c4ccccc43)c2)cc1 0.614
CC[C@@H](O[Si](C#C[Si](C(C)C)(C(C)C)C(C)C)(C(C)C)C(C)C)c1cn([C@H](CO)Cc2ccccc2)nn1 0.49
